# Assay results published in PubChem BioAssay (NCI).
# About 83,000 compounds went through this panel and 20% of them were active in at least one assay; those are over-represented in the sample as a whole.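 How to read the values: 0–100, growth inhibition (40 = 60% inhibited); 0, no net growth; -100 to 0, cell death (-40 = 40% of starting cells died; -100 = all dead).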 Unmarked numbers belong to inactive results. The source made the active and inactive calls. The calls were made as follows: active = growth percent below 10; inactive = the rest.
# Experiments:
# Assay in all cases: NCI-60 one-dose screen, 48 h (100 = growth as untreated, 0 = no growth, -100 = all killed)
# SK-MEL-2 melanoma = conditions: 10 µM unless noted
# EKVX NSCLC = conditions: 10 µM unless noted
# SN12C renal = conditions: 10 µM unless noted
# UO-31 renal = conditions: 10 µM unless noted
# TK-10 renal = conditions: 10 µM unless noted
# A498 renal = conditions: 10 µM unless noted
# MOLT-4 leukemia = conditions: 10 µM unless noted
# SR leukemia = conditions: 10 µM unless noted
# RPMI-8226 leukemia = conditions: 10 µM unless noted
# OVCAR-8 ovarian = conditions: 10 µM unless noted
# OVCAR-5 ovarian = conditions: 10 µM unless noted
# OVCAR-4 ovarian = conditions: 10 µM unless noted
# SK-OV-3 ovarian = conditions: 10 µM unless noted
# IGROV1 ovarian = conditions: 10 µM unless noted
# OVCAR-3 ovarian = conditions: 10 µM unless noted
# HS 578T breast = conditions: 10 µM unless noted
# NCI/ADR-RES ovarian = conditions: 10 µM unless noted
# CCRF-CEM leukemia = conditions: 10 µM unless noted
# ACHN renal = conditions: 10 µM unless noted
# CAKI-1 renal = conditions: 10 µM
Compound,growth (SK-MEL-2 melanoma),growth (EKVX NSCLC),growth (SN12C renal),growth (UO-31 renal),growth (TK-10 renal),growth (A498 renal),growth (MOLT-4 leukemia),growth (SR leukemia),growth (RPMI-8226 leukemia),growth (OVCAR-8 ovarian),growth (OVCAR-5 ovarian),growth (OVCAR-4 ovarian),growth (SK-OV-3 ovarian),growth (IGROV1 ovarian),growth (OVCAR-3 ovarian),growth (HS 578T breast),growth (NCI/ADR-RES ovarian),growth (CCRF-CEM leukemia),growth (ACHN renal),growth (CAKI-1 renal)
Cc1ccc(NC(=O)CN2CCOCC2)cc1Cl,95.1%,93.2%,93.1%,90.4%,95.6%,61.3%,90.2%,82.3%,93.3%,92%,99.9%,94.7%,90.1%,107%,104%,98.7%,103%,,,
CC(C)(CCN=C(N)Nc1ccccn1)c1ccc(C(F)(F)F)cc1,38.5%,21.6%,23.9%,14.4%,37%,57.2%,-15.6% (active),,-46.9% (active),15.7%,37.4%,22.3%,42.5%,11.9%,32.1%,62.1%,31.4%,7.26% (active),,
Cc1cc(O[C@@H]2O[C@@H](C)[C@H](O)[C@@H](O)[C@H]2O)c2c3c(c(O[C@@H]4O[C@@H](C)[C@H](O)[C@@H](O)[C@H]4O)cc2c1)C(=O)c1c(O)cccc1C3=O,90.4%,76.7%,54.2%,11.7%,,-53% (active),68.8%,82.6%,57.2%,22.9%,98.5%,81.8%,83.6%,89.3%,93.7%,-12.8% (active),36.4%,82.6%,47.2%,60.3%
CN1CCN(CC(=O)N(C)c2ccc(N=C(c3ccccc3)c3c(O)[nH]c4ccc(C#N)cc34)cc2)CC1,16.4%,63.4%,26.4%,23.9%,,27%,8.12% (active),0.738% (active),57.6%,39.1%,80.1%,48%,-7.83% (active),31%,52.2%,-2.32% (active),106%,15.8%,48.4%,20.2%
CC1OC(n2c3ccccc3c3c4c(c5c6ccccc6[nH]c5c32)C(=O)N(CCN[C@@H]2CCC[C@H]2N)C4=O)CC(O)C1O (stereo partly specified),47.1%,23.3%,13.7%,63.3%,,48.3%,2.71% (active),-19.1% (active),-5.48% (active),18%,49.2%,24.7%,20.1%,22.7%,27.7%,30%,77.6%,13.2%,25%,78.6%
COc1ccc(-c2nn(-c3ccc(NC(=O)Nc4ccc(Cl)c(Cl)c4)cc3)cc2-c2ccncc2)cc1Cl,-35.5% (active),21.5%,20.5%,16.9%,,10.7%,10.5%,5.18% (active),-30% (active),11.6%,22.6%,49.4%,34.6%,36.6%,7.34% (active),,12.8%,12.6%,14.8%,3.8% (active)
COc1ccc(CCNC=O)cc1OC,105%,105%,97.4%,82.3%,,102%,100%,117%,108%,107%,99.7%,100%,114%,94%,110%,105%,97.4%,105%,101%,100%
Nc1nccc2c1ccn2-c1ccc(NC(=O)c2ccc(N3CCOCC3)c(C(F)(F)F)c2)cc1,35.3%,36.7%,48.8%,-41.2% (active),,-9.64% (active),-3.7% (active),14.9%,-29.9% (active),28%,14.2%,77.4%,48.4%,35.8%,46%,,49.3%,18.5%,24.3%,-25.3% (active)
COc1ccc(-c2nn(-c3ccc(NC(=O)c4cc(C(F)(F)F)cc(C(F)(F)F)c4)cc3)cc2-c2ccncc2)cc1Cl,89.9%,70.3%,77.2%,44.6%,,45.8%,62.2%,73.6%,10.7%,68.2%,64%,90.5%,78.4%,74.7%,60.1%,,63.5%,59%,61.9%,41.2%
O=C1c2ccccc2OC=C(c2ccccc2)N1CCCCNc1ccc(F)cc1,89.2%,96.8%,77.4%,53.5%,,98.3%,48.4%,81%,69.8%,80.6%,95.7%,89.9%,67.9%,81.9%,110%,94.7%,85.8%,63.7%,97.5%,85.8%
CCCCOc1nc2ccc(Cl)cc2cc1/C=C/C(=O)/C=C/c1ccc(OC)cc1,90.5%,110%,92.7%,84.4%,,101%,78%,76.2%,8.93% (active),96.2%,122%,103%,110%,93.2%,98.2%,107%,107%,87.2%,105%,99.1%
O=C1c2ccccc2OC=C(c2ccccc2)N1CCCCN1CCCCC1,69%,39.5%,20.4%,85.8%,,87.1%,60.6%,65.2%,23.6%,51.7%,101%,58.7%,13.2%,73.7%,63.6%,75.1%,88.8%,43.9%,104%,101%
COc1cc(CN(c2ccc(Cl)cc2)C2OC(=O)c3ccccc32)cc(OC)c1OC (stereo unspecified),41.6%,59.9%,61.3%,72.4%,,40%,35.4%,32.1%,70.9%,74.8%,63.5%,74.7%,62.7%,63.9%,48.8%,59.6%,55.9%,65.7%,85.7%,69.1%
Nc1nccc2c1ccn2-c1ccc(NC(=O)Nc2cccc(C(F)(F)F)c2)cc1,113%,93.7%,87.1%,81.4%,,88.4%,82.8%,91.5%,67.4%,93.1%,97.9%,108%,104%,95.1%,80.8%,,89.3%,94.1%,91.6%,97.4%
C=CC(=O)Nc1cccc(Nc2nc(Nc3ccc(OCCOC(F)F)cc3)ncc2F)c1,0.225% (active),67.6%,22%,6.93% (active),,-35.4% (active),33.5%,10.5%,42.1%,46%,45.6%,40.6%,-25% (active),14%,48.4%,23.4%,44.6%,24.8%,4.89% (active),11.3%
COc1ccc(-c2nnc(SCC(=O)N3CCN(c4cc5c(cc4F)c(=O)c(C(=O)O)cn5C4CC4)CC3)o2)cc1OC,103%,102%,97.6%,93.7%,,96.7%,77.4%,90.6%,90.1%,96.9%,96.2%,103%,84.2%,97.1%,111%,101%,98.1%,82.6%,102%,97.1%
